Measured values as given in PubChem BioAssay.
Entries with a potency or affinity are not part of this list. The source made the active and inactive calls. Unless noted, cut-off not given; nearly all actives show IC50 up to about 0.98 µM.

The molecules below were run against Calcium-dependent protein kinase 1 (Plasmodium falciparum (isolate 3D7)) (UniProt P62344) (assay: PfCDPK1 kinase inhibitors, biochemical, TCAMS library (AID 1159585;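 further: inhibitors leave more ATP so luminescence rises with inhibition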)). Details: recombinant PfCDPK1, Kinase-Glo ATP depletion luminescence.
Chain of Calcium-dependent protein kinase 1 (Plasmodium falciparum (isolate 3D7)) (P62344 whole entry, looked up): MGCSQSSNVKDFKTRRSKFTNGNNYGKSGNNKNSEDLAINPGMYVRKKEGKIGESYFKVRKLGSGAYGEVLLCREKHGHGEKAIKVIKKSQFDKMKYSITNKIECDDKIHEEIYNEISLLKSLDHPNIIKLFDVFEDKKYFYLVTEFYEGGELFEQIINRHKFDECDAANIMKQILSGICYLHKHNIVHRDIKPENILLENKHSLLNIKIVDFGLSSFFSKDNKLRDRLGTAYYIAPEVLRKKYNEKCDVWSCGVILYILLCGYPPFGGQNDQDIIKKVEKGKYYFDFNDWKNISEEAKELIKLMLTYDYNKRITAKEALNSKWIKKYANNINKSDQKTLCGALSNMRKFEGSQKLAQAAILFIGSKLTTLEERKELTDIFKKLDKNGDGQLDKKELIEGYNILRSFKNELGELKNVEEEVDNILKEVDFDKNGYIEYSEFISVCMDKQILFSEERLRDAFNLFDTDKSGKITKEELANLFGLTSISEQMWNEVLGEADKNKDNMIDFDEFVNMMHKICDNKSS

outcome, inactive:
COc1ccc(C2C(C(=O)Nc3ccc(C)cc3Br)c3ccccc3C(=O)N2C)cc1 (stereo not given), COc1ccc(CCN(C)CCCCc2ccc(NC(=O)c3cccc4c(=O)c5cc(F)ccc5sc34)cc2)cc1OC, CS(=O)(=O)Nc1ccc(-c2ccc3ccnc(N)c3c2)cc1, Cc1c(NC(=O)COc2ccc(Cl)cc2C(=O)c2cc(F)cc(C(F)(F)F)c2)ccc2ncsc12, COc1c(Br)cc(Br)cc1-c1ccc(CN2CC3CCC2CC3)[nH]1, O=C(/C=C/c1ccc(Cl)c(Cl)c1)NCCCCCCN1CCCN(C(=O)Nc2cccc(Cl)c2)CC1, Cc1cc2ccc(/C=C/C(=O)NC3CCC(CCN4CCc5ccc(C#N)cc5CC4)CC3)cc2[nH]1 (stereo not given), CC(C)(C)c1ccc(C(=O)NC2CCC(CCN3CCc4ccc(S(C)(=O)=O)cc4CC3)CC2)cc1C(F)(F)F (stereo not given), CCN(CC)CCN(Cc1ccc(-c2ccc(C(F)(F)F)cc2)cc1)C(=O)Cn1c(CCc2c(F)cc(F)cc2F)nc(=O)c2ccccc21, CC(C)(C)c1ccc(CN2CCC(NC(=O)c3ccc(-c4ccccc4F)s3)CC2)cc1, C1=CN(Cc2ccccc2)C=CC1=C1C=Nc2ccccc21, CCOc1ccc(C(=O)Nc2ccc(-c3nc4ccccc4[nH]3)cc2)cc1[N+](=O)[O-], CCCC(C)Nc1nc(C)cc(N[C@@H](Cc2ccccc2)C(=O)Nc2ccc(OC)cc2)n1 (stereo not given in full), Cc1nc(N)nc(N)c1-c1ccc(Br)c([N+](=O)[O-])c1, Cc1cc(NN=Cc2cccc([N+](=O)[O-])c2)c2cc(F)ccc2n1, CCCCCC(=O)NCC(NCCCNc1cc(=O)c2ccccc2[nH]1)c1cc(Br)cc(Br)c1 (stereo not given), CCC(=O)c1c(C)n(-c2ncnc3c2nc(C)n3-c2ccc(C)cc2C)c2ccccc12, Cc1ccccc1NC1=NC(=S)N(c2cccc(C(F)(F)F)c2)C12CCC(C(C)(C)C)CC2 (stereo not given), C=CCc1cc(Cc2cnc(N)nc2N)cc(CCC)c1O, CCNc1cc(C)nc(Nc2ccc(F)cc2)n1, Cc1ccc2c(Cl)c(C(=O)N3CCCc4ccccc43)sc2c1, COc1ccc(CNCc2cccc(-c3csc(-c4nc5ccccc5[nH]4)c3)c2)cc1, CC(C)(C)c1ccc(OCCCON2C(N)=NC(N)=NC2(C)C)c(C(C)(C)C)c1, CC(=O)Nc1nc(C(=O)Nc2cccc(-c3ccc4c(cnn4CC4CC4)c3)c2)cs1, CN(Cc1ccc(NC(=O)CCC2CCN(C(=O)/C=C/c3ccc(Cl)c(Cl)c3)CC2)cc1)C1CCOCC1, O=C(NCc1cccs1)[C@H](Cc1ccccc1)Nc1ccnc(NCC2CCCCC2)n1, Cc1cc(N[C@@H](CC(C)C)C(=O)NCCOc2ccccc2)nc(NCCc2ccc(F)cc2)n1, Cc1cccc(OCC2CCN(c3ncc(C(=O)NC4CC4)cc3Cl)CC2)c1, O=c1cc(NCCCNCc2cc(Cl)cc(Cl)c2OCc2ccc(Cl)cc2)[nH]c2ccccc12, CC(C)N(CC(=O)c1ccc(O)c(C(=O)O)c1)Cc1ccccc1, Cc1ccc(NC(=O)Nc2ccc(Cn3ncc(N4CCCNCC4)c(Cl)c3=O)cc2)cc1, Oc1ccc2ccccc2c1CNCC1CCCCC1, Cc1cc(CN2CC[C@H](NC(=O)c3ccc(Cl)c(Cl)c3)C2)ccc1OCCN1CCCC1, CCN(CCN(C)C)Cc1ccc(-c2ccc(NS(=O)(=O)c3cccc(Cl)c3)cc2)cc1, CCOC(=O)[C@H](Cc1cc([N+](=O)[O-])c(Oc2ccc(OC)c(Cc3ccc(OC)c(C(C)C)c3)c2)c([N+](=O)[O-])c1)NC(=O)C(F)(F)F, Cc1[nH]c2ccccc2c(=O)c1-c1ccc(Cl)cc1, c1ccc(CN2CCC(NCc3ccccc3-c3ccc(CNCc4ccc5c(c4)OCO5)cc3)CC2)cc1, COc1ccc(-n2nc(C(=O)NCCC3=CCCCC3)c3ccccc3c2=O)cc1, Nc1nc(N)c2c(Oc3cccc4ccccc34)cccc2n1, Cc1cc(N(C)C)nc(Nc2ccc(NC(=O)Nc3ccccc3)cc2)n1

Each molecule was assayed against Plasmodium falciparum protein kinase 6 (PK6, PF3D7_1337100) (UniProt Q8IDW1) (assay: PfPK6 kinase inhibitors, biochemical, TCAMS library (AID 1159586; call rule not given here)). Details: recombinant PfPK6, Kinase-Glo ATP depletion luminescence.
Chain of Plasmodium falciparum protein kinase 6 (PK6, PF3D7_1337100) (Q8IDW1 1-305): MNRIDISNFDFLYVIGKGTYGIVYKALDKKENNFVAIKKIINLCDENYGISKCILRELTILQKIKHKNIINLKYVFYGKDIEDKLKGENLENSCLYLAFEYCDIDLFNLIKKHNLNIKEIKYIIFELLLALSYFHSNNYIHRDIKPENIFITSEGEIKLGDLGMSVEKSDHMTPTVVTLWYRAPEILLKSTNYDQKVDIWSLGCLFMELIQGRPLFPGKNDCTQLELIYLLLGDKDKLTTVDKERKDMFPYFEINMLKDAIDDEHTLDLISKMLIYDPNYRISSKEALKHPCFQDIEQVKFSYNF

outcome, inactive:
COc1ccc(C2C(C(=O)Nc3ccc(C)cc3Br)c3ccccc3C(=O)N2C)cc1 (stereo not given), COc1ccc(CCN(C)CCCCc2ccc(NC(=O)c3cccc4c(=O)c5cc(F)ccc5sc34)cc2)cc1OC, CS(=O)(=O)Nc1ccc(-c2ccc3ccnc(N)c3c2)cc1, Cc1c(NC(=O)COc2ccc(Cl)cc2C(=O)c2cc(F)cc(C(F)(F)F)c2)ccc2ncsc12, COc1c(Br)cc(Br)cc1-c1ccc(CN2CC3CCC2CC3)[nH]1, O=C(/C=C/c1ccc(Cl)c(Cl)c1)NCCCCCCN1CCCN(C(=O)Nc2cccc(Cl)c2)CC1, Cc1cc2ccc(/C=C/C(=O)NC3CCC(CCN4CCc5ccc(C#N)cc5CC4)CC3)cc2[nH]1 (stereo not given), CC(C)(C)c1ccc(C(=O)NC2CCC(CCN3CCc4ccc(S(C)(=O)=O)cc4CC3)CC2)cc1C(F)(F)F (stereo not given), CCN(CC)CCN(Cc1ccc(-c2ccc(C(F)(F)F)cc2)cc1)C(=O)Cn1c(CCc2c(F)cc(F)cc2F)nc(=O)c2ccccc21, CC(C)(C)c1ccc(CN2CCC(NC(=O)c3ccc(-c4ccccc4F)s3)CC2)cc1, C1=CN(Cc2ccccc2)C=CC1=C1C=Nc2ccccc21, CCOc1ccc(C(=O)Nc2ccc(-c3nc4ccccc4[nH]3)cc2)cc1[N+](=O)[O-], CCCC(C)Nc1nc(C)cc(N[C@@H](Cc2ccccc2)C(=O)Nc2ccc(OC)cc2)n1 (stereo not given in full), Cc1nc(N)nc(N)c1-c1ccc(Br)c([N+](=O)[O-])c1, Cc1cc(NN=Cc2cccc([N+](=O)[O-])c2)c2cc(F)ccc2n1, CCCCCC(=O)NCC(NCCCNc1cc(=O)c2ccccc2[nH]1)c1cc(Br)cc(Br)c1 (stereo not given), CCC(=O)c1c(C)n(-c2ncnc3c2nc(C)n3-c2ccc(C)cc2C)c2ccccc12, Cc1ccccc1NC1=NC(=S)N(c2cccc(C(F)(F)F)c2)C12CCC(C(C)(C)C)CC2 (stereo not given), C=CCc1cc(Cc2cnc(N)nc2N)cc(CCC)c1O, CCNc1cc(C)nc(Nc2ccc(F)cc2)n1, Cc1ccc2c(Cl)c(C(=O)N3CCCc4ccccc43)sc2c1, COc1ccc(CNCc2cccc(-c3csc(-c4nc5ccccc5[nH]4)c3)c2)cc1, CC(C)(C)c1ccc(OCCCON2C(N)=NC(N)=NC2(C)C)c(C(C)(C)C)c1, CC(=O)Nc1nc(C(=O)Nc2cccc(-c3ccc4c(cnn4CC4CC4)c3)c2)cs1, CN(Cc1ccc(NC(=O)CCC2CCN(C(=O)/C=C/c3ccc(Cl)c(Cl)c3)CC2)cc1)C1CCOCC1, O=C(NCc1cccs1)[C@H](Cc1ccccc1)Nc1ccnc(NCC2CCCCC2)n1, Cc1cc(N[C@@H](CC(C)C)C(=O)NCCOc2ccccc2)nc(NCCc2ccc(F)cc2)n1, Cc1cccc(OCC2CCN(c3ncc(C(=O)NC4CC4)cc3Cl)CC2)c1, O=c1cc(NCCCNCc2cc(Cl)cc(Cl)c2OCc2ccc(Cl)cc2)[nH]c2ccccc12, CC(C)N(CC(=O)c1ccc(O)c(C(=O)O)c1)Cc1ccccc1, Cc1ccc(NC(=O)Nc2ccc(Cn3ncc(N4CCCNCC4)c(Cl)c3=O)cc2)cc1, Oc1ccc2ccccc2c1CNCC1CCCCC1, Cc1cc(CN2CC[C@H](NC(=O)c3ccc(Cl)c(Cl)c3)C2)ccc1OCCN1CCCC1, CCN(CCN(C)C)Cc1ccc(-c2ccc(NS(=O)(=O)c3cccc(Cl)c3)cc2)cc1, CCOC(=O)[C@H](Cc1cc([N+](=O)[O-])c(Oc2ccc(OC)c(Cc3ccc(OC)c(C(C)C)c3)c2)c([N+](=O)[O-])c1)NC(=O)C(F)(F)F, Cc1[nH]c2ccccc2c(=O)c1-c1ccc(Cl)cc1, c1ccc(CN2CCC(NCc3ccccc3-c3ccc(CNCc4ccc5c(c4)OCO5)cc3)CC2)cc1, COc1ccc(-n2nc(C(=O)NCCC3=CCCCC3)c3ccccc3c2=O)cc1, Nc1nc(N)c2c(Oc3cccc4ccccc34)cccc2n1, Cc1cc(N(C)C)nc(Nc2ccc(NC(=O)Nc3ccccc3)cc2)n1
